Results published in PubChem BioAssay (NCI).
This is part of a sample that, as a whole, favours compounds with a hit. Of some 83,000 tested, about 20% had one in any assay.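 The test compound was applied at a single concentration to cells in 96-well plates for 48 hours, and percent growth was recorded.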 The source made the active and inactive calls. How the source made its calls: active means growth percent below 10; inactive means the rest.

Experiments:
Assay in all cases: NCI-60 one-dose screen, 48 h (100 = growth as untreated, 0 = no growth, -100 = all killed)
NCI-H322M lung = conditions: 10 µM
HOP-62 NSCLC = conditions: 10 µM
A549/ATCC NSCLC = conditions: 10 µM
COLO 205 colon = conditions: 10 µM
DU-145 prostate = conditions: 10 µM
MALME-3M melanoma = conditions: 10 µM
SF-268 CNS = conditions: 10 µM
SF-295 CNS = conditions: 10 µM
SF-539 CNS = conditions: 10 µM
UACC-257 melanoma = conditions: 10 µM
M14 melanoma = conditions: 10 µM
HCT-15 colon = conditions: 10 µM
HT29 colon = conditions: 10 µM
SNB-75 CNS = conditions: 10 µM
SNB-19 CNS = conditions: 10 µM
SK-MEL-5 melanoma = conditions: 10 µM
UACC-62 melanoma = conditions: 10 µM
SK-MEL-28 melanoma = conditions: 10 µM
SK-MEL-2 melanoma = conditions: 10 µM
HL-60(TB) leukemia = conditions: 10 µM unless noted

Measured: growth

C#CC[Se]C(=O)c1ccc2n[se]nc2c1
active: HL-60(TB) leukemia 1.82%
inactive: NCI-H322M lung 12% | HOP-62 NSCLC 28.6% | A549/ATCC NSCLC 59.7% | COLO 205 colon 58.6% | DU-145 prostate 71.8% | MALME-3M melanoma 41.5% | SF-268 CNS 89.4% | SF-295 CNS 25.4% | SF-539 CNS 40.3% | UACC-257 melanoma 59.3% | M14 melanoma 54.9% | HCT-15 colon 25.8% | HT29 colon 39.6% | SNB-75 CNS 56.5% | SNB-19 CNS 79.9% | SK-MEL-5 melanoma 83.2% | UACC-62 melanoma 51.4% | SK-MEL-28 melanoma 79.4% | SK-MEL-2 melanoma 104%

O=C(/C=C/c1cccc(Br)c1)c1nc2ccccc2n1Cc1ccc(F)cc1
inactive: NCI-H322M lung 75.8% | HOP-62 NSCLC 38.3% | A549/ATCC NSCLC 52.2% | COLO 205 colon 79.3% | DU-145 prostate 30.2% | MALME-3M melanoma 50.5% | SF-268 CNS 62.6% | SF-295 CNS 62.9% | UACC-257 melanoma 55.1% | M14 melanoma 30.7% | SNB-75 CNS 32.9% | SNB-19 CNS 47.1% | SK-MEL-5 melanoma 58.3% | UACC-62 melanoma 22.4% | SK-MEL-28 melanoma 50.6% | SK-MEL-2 melanoma 63.9%
active: SF-539 CNS 8.26% | HCT-15 colon -31.6% | HT29 colon 7.15% | HL-60(TB) leukemia 3.12%

C[C@H]1[C@@H](CC(=O)N[C@@H](Cc2coc3ccccc23)B(O)O)O[C@@H]2OC3(C)CC[C@H]4[C@H](C)CC[C@@H]1[C@@]24OO3
active: HOP-62 NSCLC -17.3% | COLO 205 colon -49.2% | MALME-3M melanoma -60% | SF-295 CNS -88.8% | SF-539 CNS -96.4% | UACC-257 melanoma -41% | M14 melanoma -44% | HCT-15 colon -62.3% | HT29 colon -57.6% | SNB-75 CNS -19.3% | SK-MEL-5 melanoma -97.2% | UACC-62 melanoma -90.8% | SK-MEL-28 melanoma -49.4% | SK-MEL-2 melanoma -53.6% | HL-60(TB) leukemia -4.67%
inactive: NCI-H322M lung 19.6% | A549/ATCC NSCLC 19.1% | DU-145 prostate 21.6% | SF-268 CNS 20.4% | SNB-19 CNS 26%

CC1=C(COCCOC(=O)c2ccc(S(=O)(=O)F)cc2)C2=C(C)C3(CC3)[C@@](C)(O)C(=O)C2=C1
active: NCI-H322M lung -25.8% | HOP-62 NSCLC -27.5% | A549/ATCC NSCLC 4.56% | COLO 205 colon -73% | DU-145 prostate -3.95% | MALME-3M melanoma -78.2% | SF-295 CNS -11.8% | SF-539 CNS -76.2% | UACC-257 melanoma -31.6% | HCT-15 colon -29.6% | HT29 colon -28.5% | SNB-75 CNS -15.9% | SNB-19 CNS -10.6% | SK-MEL-5 melanoma -92.1% | UACC-62 melanoma -88.5% | SK-MEL-28 melanoma -63.6% | SK-MEL-2 melanoma -99.4% | HL-60(TB) leukemia -22.9%
inactive: SF-268 CNS 12.9% | M14 melanoma 11.1%

O=C(/C=C/c1ccc(F)cc1)c1nc2ccccc2n1Cc1ccc(Br)cc1
active: NCI-H322M lung -24.8% | HOP-62 NSCLC -68.6% | A549/ATCC NSCLC 1.63% | COLO 205 colon -82.4% | DU-145 prostate -42.2% | MALME-3M melanoma -77.9% | SF-268 CNS -4.4% | SF-295 CNS -87.5% | SF-539 CNS -92.5% | UACC-257 melanoma -17.4% | M14 melanoma -57.7% | HCT-15 colon -73.9% | HT29 colon -33.2% | SNB-19 CNS -63.7% | SK-MEL-5 melanoma -76.2% | UACC-62 melanoma -84% | SK-MEL-28 melanoma -58.4% | SK-MEL-2 melanoma -61.3% | HL-60(TB) leukemia -21.8%
inactive: SNB-75 CNS 44.5%

CC[C@]12C=CCN3CC[C@@]4(c5ccc(OC)cc5N(C)[C@H]4[C@@](O)(C(=O)OC)[C@@H]1OC(=O)CCCC[P+](C1CCCCC1)(C1CCCCC1)C1CCCCC1)[C@@H]32
inactive: NCI-H322M lung 16.1% | A549/ATCC NSCLC 11.6% | HCT-15 colon 75.2%
active: HOP-62 NSCLC 9.52% | COLO 205 colon -76.6% | DU-145 prostate 9.57% | MALME-3M melanoma -95.9% | SF-268 CNS -70.5% | SF-295 CNS -19.6% | SF-539 CNS -93.9% | UACC-257 melanoma -82.1% | M14 melanoma -83.5% | HT29 colon -24% | SNB-75 CNS -81.4% | SNB-19 CNS -71.1% | SK-MEL-5 melanoma -96.1% | UACC-62 melanoma -96.9% | SK-MEL-28 melanoma -86.5% | SK-MEL-2 melanoma -88% | HL-60(TB) leukemia -36.7%

C#CCCCN(CCNc1ccnc2cc(Cl)ccc12)C(=O)CCC(=O)O[C@@H]1O[C@@H]2OC3(C)CC[C@H]4[C@H](C)CC[C@@H]([C@H]1C)[C@@]24OO3
inactive: NCI-H322M lung 65.1% | HOP-62 NSCLC 58.9% | A549/ATCC NSCLC 40.8% | DU-145 prostate 59.1% | MALME-3M melanoma 20.3% | SF-268 CNS 56.9% | SF-295 CNS 33.8% | SF-539 CNS 39.2% | UACC-257 melanoma 29.3% | M14 melanoma 37.7% | HCT-15 colon 12.1% | SNB-75 CNS 67% | SNB-19 CNS 56.5% | UACC-62 melanoma 31.4% | SK-MEL-28 melanoma 44.1% | SK-MEL-2 melanoma 43.9%
active: COLO 205 colon 7.04% | HT29 colon 4.95% | SK-MEL-5 melanoma -36.1% | HL-60(TB) leukemia -26.3%
